C diff growth: C. difficile growth inhibitors, primary screen, HTS. growth activity, negative = inhibition, % at 16 µg/mL (by protocol). Clostridium difficile clinical isolate growth, OD600, 24 h; stronger effect = lower value. AID 1259249, 2017. hit rate 0.25% among 86,000;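 active = mean growth activity at or below -80% and every replicate also at or below -80%; inconclusive = mean at or below -80% but some replicate above -80%; inactive = mean growth activity above -80%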;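 note: 0% = DMSO wells and -100% = levofloxacin 16 µg/mL wells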
T cruzi growth-1: T. cruzi intracellular proliferation inhibitors, primary screen, cell-based, beta-gal Tulahuen parasites, NIH3T3 host, luminescence; T. cruzi beta-gal in NIH3T3, GalScreen luminescence, 90 h; inhibition, % at 8.34 µM; hit rate 5.9% among 77,000; AID 624255, 2012;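 active = mean inhibition above about 93%, with at least 55% of replicates each passing it, limit read from the data, passing the limit was not always enough; inconclusive = only one of those two conditions holds; inactive = neither condition holds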
Pf Dd2 growth: P. falciparum Dd2 growth inhibitors, primary screen, SYBR Green fluorescence, single dose replicates; 72 h; stronger effect = lower value; activity change, % at 10 µM; hit rate 2.3% among 94,000; in the data active = activity change below about -80%; inconclusive = no clear call, values can overlap the other calls
T cruzi growth-2: T. cruzi intracellular proliferation inhibitors, confirmation, cell-based, NIH3T3 host, beta-gal parasite, luminescence, cherry-pick; shares compounds with T cruzi growth-1; T. cruzi beta-gal in NIH3T3, GalScreen luminescence, 90 h; inhibition, % at 8.35 µM; hit rate 72% among 5,600; AID 651739, 2012;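 active = mean replicate inhibition above about 95% and at least 55% of replicates individually reaching it, limit read from the data; inconclusive = only one of the two criteria is met; inactive = neither criterion is met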
T cruzi growth-3: inhibitors of intracellular T. cruzi replication, confirmation, NIH3T3 host cells, beta-gal parasites, cherry-pick, set 2. shares compounds with T cruzi growth-1. T. cruzi beta-gal in NIH3T3, GalScreen luminescence, 90 h. inhibition, % at 2.09 µM. hit rate 21% among 5,600. AID 651740, 2012;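 active = mean inhibition above about 95%, with at least 55% of replicates also reaching it, limit read from the data; inconclusive = meets just one of the two conditions; inactive = meets neither condition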;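 note: plate controls were neutral control median for no effect and positive control median for full effect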
3T3 cytotox: cytotoxicity in mouse NIH/3T3 fibroblasts, confirmation, cytotoxicity control for T. cruzi proliferation inhibitor project, cell-based, cherry-pick, single point; AID 651742, 2012; cytotoxicity (signal decrease), % at 8.35 µM; hit rate 14% among 5,600; shares compounds with T cruzi growth-1; NIH/3T3 viability, CellTiter-Glo ATP luminescence, 90 h;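 active = mean signal decrease across replicates above about 35% based on untreated-well scatter, with enough replicates individually passing, limit read from the data; inconclusive = no rule stated though some were filed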;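 note: 0% = median of neutral control wells and 100% = median of positive control wells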
3T3 cytotox 2: NIH/3T3 fibroblast cytotoxicity, confirmation, cytotoxicity control, cell-based, cherry-pick, single point, set 2; shares compounds with T cruzi growth-1; inhibition, % at 24.9 µM; hit rate 56% among 5,600; NIH/3T3 viability, CellTiter-Glo ATP luminescence, 90 h; AID 651744, 2012;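 active = mean loss of cell viability signal at or above a set limit, and enough replicates individually reaching it; inconclusive = meets only the mean limit or only the replicate share; inactive = meets neither condition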;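 note: 0% = median of neutral control wells and 100% = median of positive control wells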
An asterisk follows results filed as active; ? = inconclusive; . = not tested or not shown. Most compounds without a hit are left out; they make up all but 6.7% or so of the library.

SMILES	C diff growth	T cruzi growth-1	Pf Dd2 growth	T cruzi growth-2	T cruzi growth-3	3T3 cytotox	3T3 cytotox 2
C[C@@H]1CN([C@H](C)CO)C(=O)c2cccc(NC(=O)c3nc4ccccc4s3)c2O[C@@H]1CN(C)Cc1ccccc1	1	?	-46	100*	50	1	26
COCC#Cc1ccc2c(c1)O[C@@H](CN(C)Cc1ccncc1)[C@@H](C)CN([C@@H](C)CO)S2(=O)=O	1	?	12	97*	71	20	18
C[C@@H]1CCCCO[C@H](CN(C)C(=O)C2CCCCC2)[C@@H](C)CN([C@H](C)CO)C(=O)c2cc(NC(=O)Nc3ccc(C(F)(F)F)cc3)ccc2O1	14	120*	-42	105*	87	10	?
C[C@H](CO)N1C[C@H](C)[C@H](CN(C)C(=O)Nc2ccccc2)OCCCC[C@H](C)Oc2ccc(NC(=O)Nc3ccc(F)cc3)cc2C1=O	.	83	9	.	.	.	.
C[C@H]1CN([C@@H](C)CO)C(=O)c2cccc(NC(=O)Nc3ccc4c(c3)OCO4)c2O[C@H]1CN(C)C(=O)Nc1cccc2ccccc12	-1	37	7	.	.	.	.
O=C(NCCN1CCCCC1)[C@H]1N[C@H]2c3ccc(-c4cccnc4)c(=O)n3C[C@H]2[C@@H]1CO	.	19	.	.	.	.	.
C[C@@H]1CCCCO[C@@H](CN(C)Cc2ccc3c(c2)OCO3)[C@H](C)CN([C@@H](C)CO)C(=O)c2cc(NC(=O)Nc3ccc(F)cc3)ccc2O1	12	110*	-66	98*	60	31	92*
CO[C@@H]1CN(C)C(=O)c2cc(NS(C)(=O)=O)ccc2OC[C@@H](C)N(C(=O)C2CCC2)C[C@H]1C	.	-16	18	.	.	.	.
OC[C@@H]1[C@H](c2ccc(C#CC3CC3)cc2)[C@H]2CN(CCC(F)(F)F)CCCCN12	3	105*	-72	108*	?	29	104*
COc1ccccc1C#Cc1ccc([C@@H]2[C@H]3CN(CCC(F)(F)F)CCCCN3[C@H]2CO)cc1	9	98*	-40	97*	101*	61*	107*
C[C@H](CO)N1C[C@H](C)[C@@H](CN(C)S(=O)(=O)c2ccc(C#N)cc2)OCc2ccccc2-c2c(n(C)c3ccccc23)C1=O	.	?	-62	112*	71	14	19
C[C@@H]1CN([C@H](C)CO)C(=O)c2cc(NC(=O)CCCN(C)C)ccc2O[C@H]1CN(C)C(=O)Nc1ccccc1	3	6	37	.	.	.	.
N#Cc1cccc(-c2ccc([C@@H]3[C@@H](CO)N4CCCCN(C(=O)Nc5cccc(F)c5)C[C@@H]34)cc2)c1	22	104*	-29	110*	72	28	87*
O=C(C[C@@H]1CC[C@H]2[C@@H](COC[C@@H](O)CN2Cc2nccs2)O1)NCc1ccc(F)cc1	0	3	0	.	.	.	.
C[C@@H]1CCCCO[C@H](CN(C)Cc2ccc(C(F)(F)F)cc2)[C@@H](C)CN([C@@H](C)CO)C(=O)c2cc(NC(=O)C3CCCCC3)ccc2O1	7	?	-85*	95*	108*	-2	27*
CNC(=O)C[C@@H]1CC[C@H]2[C@@H](COc3ccc(NC(=O)Cc4cccs4)cc3C(=O)N2C)O1	3	24	14	.	.	.	.
C[C@@H]1CCCCO[C@H](CN(C)Cc2ccc(C(F)(F)F)cc2)[C@H](C)CN([C@H](C)CO)C(=O)c2cc(NC(=O)Nc3ccc(C(F)(F)F)cc3)ccc2O1	11	80	-70	.	.	.	.
N#C[C@H]1[C@@H](c2ccc(C3=CCCCC3)cc2)[C@@H](CO)N1C(=O)Nc1ccccc1F	-8	69	-17	.	.	.	.
C[C@@H]1CN([C@H](C)CO)C(=O)Cc2cc(NC(=O)Nc3ccc(C(F)(F)F)cc3)ccc2O[C@@H]1CN(C)C(=O)Nc1cccc2ccccc12	2	8	-69	.	.	.	.
COc1ccc(CNC(=O)C[C@H]2C[C@@H]3c4cc(NS(C)(=O)=O)ccc4O[C@@H]3[C@@H](CO)O2)cc1	0	32	15	.	.	.	.
CC(C)NC(=O)N1CCCCN2[C@@H](CO)[C@H](c3ccc(C#CC4CC4)cc3)[C@@H]2C1	-2	?	14	94	36	-11	22
C[C@@H]1CCCCO[C@@H](CN(C)Cc2ccc(C(=O)O)cc2)[C@@H](C)CN([C@H](C)CO)C(=O)c2cc(N(C)C)ccc2O1	2	50	41	.	.	.	.
COc1ccccc1-c1ccc2c(c1)O[C@H](CN(C)S(=O)(=O)c1ccccc1)[C@H](C)CN([C@H](C)CO)S2(=O)=O	8	95*	-57	105*	42	25	37*
CC(C)CC#Cc1ccc2c(c1)O[C@@H](CN(C)Cc1ccccc1F)[C@@H](C)CN([C@H](C)CO)S2(=O)=O	.	?	-49	97*	108*	0	105*
COc1ccc(NC(=O)N[C@H]2CC[C@H](CCn3cc(C4(O)CCCC4)nn3)O[C@@H]2CO)cc1	11	25	-16	.	.	.	.
SMILES	C diff growth	T cruzi growth-1	Pf Dd2 growth	T cruzi growth-2	T cruzi growth-3	3T3 cytotox	3T3 cytotox 2
C[C@@H]1CN([C@@H](C)CO)C(=O)c2cc(Br)cnc2O[C@@H]1CN(C)Cc1ccc(C(=O)O)cc1	1	.	32	.	.	.	.
C[C@H](CO)N1C[C@H](C)[C@@H](CN(C)S(=O)(=O)c2ccc(C(F)(F)F)cc2)OCc2ccccc2-c2ccccc2C1=O	7	102*	-74	102*	79	28	54*
CCCC#Cc1ccc(CC[C@H]2O[C@H]3CC[C@@H](CO)O[C@H]3C[C@H]2NC(=O)c2cnccn2)cc1	9	.	-13	.	.	.	.
C[C@H](CO)N1C[C@H](C)[C@@H](CN(C)C(=O)c2cccc(F)c2)Oc2ncc(/C=C/c3ccccc3)cc2C1=O	0	115	?	.	.	.	.
COc1ccccc1S(=O)(=O)N1CC[C@@H]2[C@H]1c1cc(-c3ccccc3F)ccc1N[C@@H]2CO	-1	102*	21	97*	86	26	8
CCCNC(=O)N1CC2(CCN(C(=O)C3CCCCC3)CC2)c2c([nH]c3cc(OC)ccc23)[C@@H]1CO	-10	.	-53	.	.	.	.
Cc1cccc(-c2ccc([C@H]3[C@H](CO)N4CCCCN(S(=O)(=O)c5cccc(C)c5)C[C@@H]34)cc2)c1	21	98*	-26	91	101*	115*	106*
C[C@H]1CN([C@@H](C)CO)C(=O)c2cc(-c3cccc(F)c3)cnc2O[C@H]1CN(C)Cc1cccnc1	-2	30	15	.	.	.	.

From PubChem
